About 79,000 compounds went through this panel and 15% of them were active in at least one assay; those are over-represented in the sample as a whole. Unmarked numbers belong to inactive results. Active and inactive are the calls of the source. Rule as the data show it: active = growth inhibition above about 70%; inactive = the rest.
Columns and labels:
[1] = NCI Yeast Anticancer Drug Screen. Data for the rad50 strain (AID 155);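 also: 0% = growth of vehicle-only cultures of the same strain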; conditions: S. cerevisiae rad50 strain growth inhibition, hits give high values
Summary of the method: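 Vehicle-treated cultures provide the reference for the growth inhibition reported for compound-exposed, repair-deficient yeast.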

[2] = NCI Yeast Anticancer Drug Screen. Data for the mec2-1 strain (AID 157); conditions: S. cerevisiae mec2-1 strain, hits give high values
Summary of the method: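 Using mec2-1 yeast: add compound, measure growth, express inhibition versus vehicle-treated cultures.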

[3] = NCI Yeast Anticancer Drug Screen. Data for the sgs1 mgt1 strain (AID 161);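 also: 0% = growth of cultures given vehicle only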; conditions: S. cerevisiae sgs1 mgt1 strain, hits give high values
Summary of the method: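 Growth of a repair-deficient yeast mutant was monitored after compound treatment and expressed as inhibition relative to vehicle-treated cultures.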

[4] = NCI Yeast Anticancer Drug Screen. Data for the cln2 rad14 strain (AID 165);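 also: 0% = growth equal to vehicle treated cultures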; conditions: S. cerevisiae cln2 rad14 strain, hits give high values
Summary of the method: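 Yeast strain cln2 rad14, bearing defects in cell cycle control and DNA repair, serves as the test system; values reflect growth inhibition compared with vehicle.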

[5] = NCI Yeast Anticancer Drug Screen. Data for the bub3 strain (AID 167); conditions: S. cerevisiae bub3 mutant strain, hits give high values
Summary of the method: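 Mutant yeast screening strain plus compound; vehicle-treated cultures serve as the 0% inhibition reference.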

[6] = NCI Yeast Anticancer Drug Screen. Data for the mlh1 rad18 strain (AID 175); conditions: S. cerevisiae mlh1 rad18 strain growth inhibition, hits give high values
Summary of the method: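 Steps: expose repair-defective yeast to compound; measure growth; express inhibition against vehicle-treated controls.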

[7] = at 5.0 µM (retest, dose inferred, filed as 0.5)
[8] = at 50.0 µM (retest, dose inferred, filed as 5.0)

`COC1C(N)C(OC2C(Oc3cccc4c(O)c5c(=O)oc6ccc(C)c7c(=O)oc(c34)c5c67)OC(C)C(O)C2(C)O)OC(C)C1O` (stereo not given) gave a growth inhibition [1, 7] of 12%, a growth inhibition [1, 8] of 48% and a growth inhibition ([1]; at 50.0 µM) of 26.8%. For the same molecule, the growth inhibition [2, 7] was -6%, the growth inhibition [2, 8] was 8% and the growth inhibition ([2]; at 50.0 µM) was 20.3%. For the same molecule, the growth inhibition [3, 7] was 29%, the growth inhibition [3, 8] was 32% and the growth inhibition ([3]; at 50.0 µM) was 23.1%. The growth inhibition [4, 7] was 8%, the growth inhibition [4, 8] was 36% and the growth inhibition ([4]; at 50.0 µM) was 32%. For the same molecule, the growth inhibition [5, 7] was 19%, the growth inhibition [5, 8] was 30% and the growth inhibition ([5]; at 50.0 µM) was 19.4%. It also gave a growth inhibition [6, 7] of 11%, a growth inhibition [6, 8] of 15% and a growth inhibition ([6]; at 50.0 µM) of 60.4%.

With `COCCOC1=C(Cl)C(=O)c2c(O)ccc(O)c2C1=O` the growth inhibition [1, 7] was 97% (active), the growth inhibition [1, 8] was 98% (active) and the growth inhibition ([1]; at 50.0 µM) was 90.5% (active). The growth inhibition [2, 7] was 99% (active), the growth inhibition [2, 8] was 98% (active) and the growth inhibition ([2]; at 50.0 µM) was 90.7% (active). For the same molecule, the growth inhibition [3, 7] was 94% (active), the growth inhibition [3, 8] was 99% (active) and the growth inhibition ([3]; at 50.0 µM) was 92.4% (active). For the same molecule, the growth inhibition [4, 7] was 69%, the growth inhibition [4, 8] was 99% (active) and the growth inhibition ([4]; at 50.0 µM) was 90.5% (active). The growth inhibition [5, 7] was 100% (active), the growth inhibition [5, 8] was 99% (active) and the growth inhibition ([5]; at 50.0 µM) was 90.3% (active). For the same molecule, the growth inhibition [6, 7] was 99% (active), the growth inhibition [6, 8] was 98% (active) and the growth inhibition ([6]; at 50.0 µM) was 89.2% (active).

For `COc1ccc(C2Cc3cc(OC)ccc3C2=O)cc1` (stereo not given), the growth inhibition [1, 7] was 13%, the growth inhibition [1, 8] was 94% (active) and the growth inhibition ([1]; at 50.0 µM) was 45.5%. For the same molecule, the growth inhibition [2, 7] was 9%, the growth inhibition [2, 8] was 98% (active) and the growth inhibition ([2]; at 50.0 µM) was 29.4%. For the same molecule, the growth inhibition [3, 7] was 17%, the growth inhibition [3, 8] was 95% (active) and the growth inhibition ([3]; at 50.0 µM) was 56.5%. The growth inhibition [4, 7] was 19%, the growth inhibition [4, 8] was 95% (active) and the growth inhibition ([4]; at 50.0 µM) was 23.6%. The growth inhibition [5, 7] was 32%, the growth inhibition [5, 8] was 97% (active) and the growth inhibition ([5]; at 50.0 µM) was 96% (active). For the same molecule, the growth inhibition [6, 7] was 10%, the growth inhibition [6, 8] was 97% (active) and the growth inhibition ([6]; at 50.0 µM) was 57.4%.

For `Cc1ccc(C(=O)N2CCN(C(=O)c3ccc(C)cc3)c3ccccc32)cc1`, the growth inhibition [1, 7] was -14%, the growth inhibition [1, 8] was 6% and the growth inhibition ([1]; at 50.0 µM) was 42.5%. The growth inhibition [2, 7] was -13%, the growth inhibition [2, 8] was -19% and the growth inhibition ([2]; at 50.0 µM) was 33.7%. For the same molecule, the growth inhibition [3, 7] was -10%, the growth inhibition [3, 8] was 30% and the growth inhibition ([3]; at 50.0 µM) was 40.8%. The growth inhibition [4, 7] was -7%, the growth inhibition [4, 8] was 14% and the growth inhibition ([4]; at 50.0 µM) was 36.6%. The growth inhibition [5, 7] was -3%, the growth inhibition [5, 8] was 43% and the growth inhibition ([5]; at 50.0 µM) was 75.8% (active). The growth inhibition [6, 7] was -26%, the growth inhibition [6, 8] was 14% and the growth inhibition ([6]; at 50.0 µM) was 18.9%.

Molecule `CCC(=O)C(C(=O)CC)c1c(OC(=O)c2ccccc2)ccc(O)c1C(=O)OC` has a growth inhibition [1, 7] of -4%, a growth inhibition [1, 8] of 30% and a growth inhibition ([1]; at 50.0 µM) of 30.9%. The growth inhibition [2, 7] was -1%, the growth inhibition [2, 8] was 16% and the growth inhibition ([2]; at 50.0 µM) was 47.9%. For the same molecule, the growth inhibition [3, 7] was 4%, the growth inhibition [3, 8] was 71% (active) and the growth inhibition ([3]; at 50.0 µM) was 71.4% (active). It also gave a growth inhibition [4, 7] of -5%, a growth inhibition [4, 8] of -5% and a growth inhibition ([4]; at 50.0 µM) of -7.45%. For the same molecule, the growth inhibition [5, 7] was -2%, the growth inhibition [5, 8] was -2% and the growth inhibition ([5]; at 50.0 µM) was 42.8%. For the same molecule, the growth inhibition [6, 7] was -3%, the growth inhibition [6, 8] was 30% and the growth inhibition ([6]; at 50.0 µM) was 67%.

With `O=C(/C(O)=C(\O)C(=O)N(C1CCCCC1)C1CCCCC1)N(C1CCCCC1)C1CCCCC1` the growth inhibition [1, 7] was 25%, the growth inhibition [1, 8] was 93% (active) and the growth inhibition ([1]; at 50.0 µM) was 96.9% (active). The growth inhibition [2, 7] was -2%, the growth inhibition [2, 8] was 89% (active) and the growth inhibition ([2]; at 50.0 µM) was 98.2% (active). The growth inhibition [3, 7] was 20%, the growth inhibition [3, 8] was 87% (active) and the growth inhibition ([3]; at 50.0 µM) was 96.8% (active). For the same molecule, the growth inhibition [4, 7] was -4%, the growth inhibition [4, 8] was 66% and the growth inhibition ([4]; at 50.0 µM) was 79.7% (active). The growth inhibition [5, 7] was 4%, the growth inhibition [5, 8] was 95% (active) and the growth inhibition ([5]; at 50.0 µM) was 95.5% (active). For the same molecule, the growth inhibition [6, 7] was 14%, the growth inhibition [6, 8] was 86% (active) and the growth inhibition ([6]; at 50.0 µM) was 97.8% (active).

In the case of `CC(C)C1=C2CCC3(C)C(CCC4C5C6OCC5(CCC6(C)C)CCC43C)C2(C)CC1` (stereo not given), the growth inhibition [1, 7] is reported as 22%, the growth inhibition [1, 8] is reported as 49% and the growth inhibition ([1]; at 50.0 µM) is reported as 72.5% (active). For the same molecule, the growth inhibition [2, 7] was 6%, the growth inhibition [2, 8] was 40% and the growth inhibition ([2]; at 50.0 µM) was 77.5% (active). The growth inhibition [3, 7] was 19%, the growth inhibition [3, 8] was 69% and the growth inhibition ([3]; at 50.0 µM) was 82.3% (active). The growth inhibition [4, 7] was 27%, the growth inhibition [4, 8] was 62% and the growth inhibition ([4]; at 50.0 µM) was 83.7% (active). For the same molecule, the growth inhibition [5, 7] was 10%, the growth inhibition [5, 8] was 57% and the growth inhibition ([5]; at 50.0 µM) was 77% (active). The growth inhibition [6, 7] was 17%, the growth inhibition [6, 8] was 45% and the growth inhibition ([6]; at 50.0 µM) was 65.5%.

Work on `Cc1ccc(C2CC(c3cccc([N+](=O)[O-])c3)=Nc3ccccc3S2)cc1` (stereo not given) yielded a growth inhibition [1, 7] of 0%, a growth inhibition [1, 8] of 19% and a growth inhibition ([1]; at 50.0 µM) of 57.5%. The growth inhibition [2, 7] was 0%, the growth inhibition [2, 8] was 31% and the growth inhibition ([2]; at 50.0 µM) was 15.9%. For the same molecule, the growth inhibition [3, 7] was -1%, the growth inhibition [3, 8] was 46% and the growth inhibition ([3]; at 50.0 µM) was 57.3%. The growth inhibition [4, 7] was -6%, the growth inhibition [4, 8] was -4% and the growth inhibition ([4]; at 50.0 µM) was 36.4%. The growth inhibition [5, 7] was 11%, the growth inhibition [5, 8] was 78% (active) and the growth inhibition ([5]; at 50.0 µM) was 88% (active). The growth inhibition [6, 7] was 2%, the growth inhibition [6, 8] was 29% and the growth inhibition ([6]; at 50.0 µM) was 60.8%.

With `Cc1c(-c2ccccc2)ccnc1/C=N/NC(=S)Nc1ccccc1` the growth inhibition [1, 7] was 1%, the growth inhibition [1, 8] was 39% and the growth inhibition ([1]; at 50.0 µM) was 89.2% (active). For the same molecule, the growth inhibition [2, 7] was 1%, the growth inhibition [2, 8] was 31% and the growth inhibition ([2]; at 50.0 µM) was 94% (active). The growth inhibition [3, 7] was 4%, the growth inhibition [3, 8] was 88% (active) and the growth inhibition ([3]; at 50.0 µM) was 95.1% (active). The growth inhibition [4, 7] was 1%, the growth inhibition [4, 8] was 23% and the growth inhibition ([4]; at 50.0 µM) was 92.1% (active). The growth inhibition [5, 7] was -2%, the growth inhibition [5, 8] was 49% and the growth inhibition ([5]; at 50.0 µM) was 95.7% (active). The growth inhibition [6, 7] was -5%, the growth inhibition [6, 8] was 59% and the growth inhibition ([6]; at 50.0 µM) was 93.8% (active).

With `O=C(NCCNCCNCCNC(=O)c1cc(-c2ccccc2)nc2ccccc12)c1cc(-c2ccccc2)nc2ccccc12` the growth inhibition [1, 7] was -16%, the growth inhibition [1, 8] was 57% and the growth inhibition ([1]; at 50.0 µM) was 98.7% (active). The growth inhibition [2, 7] was -10%, the growth inhibition [2, 8] was 63% and the growth inhibition ([2]; at 50.0 µM) was 99.2% (active). For the same molecule, the growth inhibition [3, 7] was -7%, the growth inhibition [3, 8] was 41% and the growth inhibition ([3]; at 50.0 µM) was 98.8% (active). The growth inhibition [4, 7] was 18%, the growth inhibition [4, 8] was 64% and the growth inhibition ([4]; at 50.0 µM) was 99% (active). The growth inhibition [5, 7] was -25%, the growth inhibition [5, 8] was 86% (active) and the growth inhibition ([5]; at 50.0 µM) was 99.2% (active). The growth inhibition [6, 7] was -4%, the growth inhibition [6, 8] was 88% (active) and the growth inhibition ([6]; at 50.0 µM) was 99% (active).

— PubChem BioAssay (NCI)
